Laboratory results from PMC5540273 (PLoS ONE, 2017).

Assays:
Conditions in all cases: concentration: 1 μM, replicates: in singlicate; n = 1
CDK3 = test system: CDK3
CDK4-cyclinD1 = test system: CDK4-cyclinD1
CDK4-cyclinD3 = test system: CDK4-cyclinD3
CDK4 = test system: CDK4
CDK5 = test system: CDK5
CDK7 = test system: CDK7
CDK8 = test system: CDK8
CDK9 = test system: CDK9
CDKL1 = test system: CDKL1
CDKL2 = test system: CDKL2
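Note: KINOMEscan kinase panel screen.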

SMILES	%Inh (CDK3)	%Inh (CDK4-cyclinD1)	%Inh (CDK4-cyclinD3)	%Inh (CDK4)	%Inh (CDK5)	%Inh (CDK7)	%Inh (CDK8)	%Inh (CDK9)	%Inh (CDKL1)	%Inh (CDKL2)
O=C(Nc1ccc2c(c1)OCO2)NC1CCN(c2ccnc(NCc3ccc(F)cc3)n2)CC1 [GSK1379859]	0%	0%	0%	13%	0%	0%	0%	0%	9%	13%
C[C@@H]1CC[C@H](C(=O)NC2CCCCC2)CN1c1cc(-c2ccc3c(N)n[nH]c3c2)nc(N)n1 [GSK2291363]	18%	0%	0%	14%	15%	0%	37%	0%	0%	26%
COc1cc(OC)cc(-c2cc3cnc(N)nc3nc2NC(=O)NC(C)(C)C)c1	14%	0%	8%	0%	0%	31%	0%	0%	0%	0%
O=c1cc(N2CCOCC2)nc2n(Cc3ccc(F)c(Cl)c3)ccn12 [GSK2297099]	6%	0%	20%	0%	0%	0%	10%	7%	10%	8%
O=C1NC(=O)C(c2ccccc2)=C1Nc1cccc(O)c1 [SB-390534]	6%	0%	0%	0%	0%	0%	0%	0%	1%	11%
CCC(=O)c1c(-c2ccccc2)c2cc(Cl)ccc2c(=O)n1Cc1cc(C(=O)NC2CC2)n(C)n1	0%	3%	0%	0%	0%	12%	14%	11%	0%	3%
Cn1c(=O)c(F)c(Nc2ccc(I)cc2F)c2c(=O)n(OC[C@H](O)CO)cnc21	38%	1%	0%	0%	0%	0%	46%	14%	51%	29%
OCCCNc1nccc(-c2c(-c3cccc(C(F)(F)F)c3)nn3cc(C(F)(F)F)ccc23)n1 [GW630813]	1%	0%	0%	29%	0%	0%	15%	0%	0%	7%
CC(C)(C)c1ccc(C(=O)Nc2cn3cc(-c4ccccc4)ccc3n2)cc1	12%	14%	0%	0%	0%	5%	5%	6%	29%	5%
CCCNC(=O)Nc1ccc(Oc2ncnc3ccn(C)c23)cc1	0%	0%	0%	20%	19%	0%	0%	0%	0%	4%
COc1cc2ncn(-c3cc(OCc4ccncc4)c(C(N)=O)s3)c2cc1OC [GSK336313]	10%	0%	18%	0%	0%	2%	0%	0%	5%	15%
CCS(=O)c1ccc(-c2coc3ccc(-c4nnc(C)o4)cc23)cc1 (centres unmarked)	0%	25%	0%	32%	12%	20%	5%	0%	0%	0%
COC(=O)c1c(-c2ccccc2)c2cc(Br)ccc2c(=O)n1Cc1ccc(NC(=O)CCC(=O)O)cc1	5%	0%	0%	8%	0%	5%	0%	0%	1%	0%
Nc1nccc2scc(-c3ccc4c(c3)CCN4C(=O)Cc3ccccc3)c12 [GSK2576924]	9%	0%	0%	13%	0%	7%	70%	0%	7%	17%
CCC(=O)c1c(-c2ccccc2)c2cc(Cl)ccc2c(=O)n1Cc1ccc(C(=O)O)cc1	0%	0%	0%	0%	0%	0%	4%	0%	0%	7%
Cc1nc(N(C)[C@H]2CN(C(=O)CC#N)CC[C@H]2C)c2cc[nH]c2n1	2%	0%	23%	0%	16%	11%	0%	0%	0%	0%
Cc1cccc(-c2nc(Nc3ccc4c(cnn4C)c3)c3ccccc3n2)n1 [GW876731]	0%	0%	0%	1%	0%	11%	0%	0%	0%	23%
